# The whole screen tested about 5,500 compounds, of which about 2,000 (36%) were called active. About 18% were inconclusive and are not listed. The list shows a part of the results. Unmarked numbers belong to inactive results. No stated cut-off is given here; in the data, active means normalized growth mostly below about 0.91 (no sharp cut-off); inconclusive means no clear call, values can overlap the other calls; inactive means mostly above about 0.92.
# Assay: chemical genetic growth profiling, strain panel (AID 1159580);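 further: tested at 20 µM; growth read once vehicle control cultures reached saturation at 30 °C; 1 = growth at the plate median or of vehicle wells; lower values mean less growth of the strain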
# Conditions: growth OD
# [1] = S. cerevisiae deletion strains, locus YAL013W, strain DEP1, hits give low values
# [2] = S. cerevisiae deletion strains, locus YBR229C, strain ROT2, hits give low values
# [3] = S. cerevisiae deletion strains, locus YDL101C, strain DUN1, hits give low values
# [4] = S. cerevisiae deletion strains, locus YDR150W, strain NUM1, hits give low values
# [5] = S. cerevisiae deletion strains, locus YEL061C, strain CIN8, hits give low values
# [6] = S. cerevisiae deletion strains, locus YGR078C, strain PAC10, hits give low values
# [7] = S. cerevisiae deletion strains, locus YHR030C, strain SLT2, hits give low values
# [8] = S. cerevisiae deletion strains, locus YJR043C, strain POL32, hits give low values
# [9] = S. cerevisiae deletion strains, locus YJR075W, strain HOC1, hits give low values
# [10] = S. cerevisiae deletion strains, locus YLR039C, strain RIC1, hits give low values
# [11] = S. cerevisiae deletion strains, locus YLR262C, strain YPT6, hits give low values
# [12] = S. cerevisiae deletion strains, locus YMR263W, strain SAP30, hits give low values
# [13] = S. cerevisiae deletion strains, locus YMR307W, strain GAS1, hits give low values
# [14] = S. cerevisiae deletion strains, locus YNL128W, strain TEP1, hits give low values
# [15] = S. cerevisiae deletion strains, locus YNL153C, strain GIM3, hits give low values
# [16] = S. cerevisiae deletion strains, locus YNL322C, strain KRE1, hits give low values
# [17] = S. cerevisiae deletion strains, locus YOL006C, strain TOP1, hits give low values
# [18] = S. cerevisiae deletion strains, locus YPL055C, strain LGE1, hits give low values
# [19] = S. cerevisiae deletion strains, locus YPL241C, strain CIN2, hits give low values
# [20] = S. cerevisiae strains, strain wild type, hits give low values
# [21] = S. cerevisiae deletion strains, locus YAL040C, strain CLN3, hits give low values
# [22] = S. cerevisiae deletion strains, locus YCL061C, strain MRC1 (second series), hits give low values
# [23] = S. cerevisiae deletion strains, locus YDR363W, strain ESC2, hits give low values
# [24] = S. cerevisiae deletion strains, locus YER002W, strain NOP16, hits give low values
# [25] = S. cerevisiae deletion strains, locus YNL175C, strain NOP13, hits give low values
# [26] = S. cerevisiae deletion strains, locus YNL197C, strain WHI3, hits give low values
# [27] = S. cerevisiae deletion strains, locus YNL224C, strain SQS1, hits give low values
# [28] = S. cerevisiae deletion strains, locus YOR083W, strain WHI5 (second series), hits give low values
compound,measurement,setting,value
COC(=O)CCC(=O)O[C@H]1CCC2(C)C(CCC3C2C(=O)[C@@H](O)C2(C)C3CC3OC4(CCC(C)CO4)[C@@H](C)C32)C1 (stereo partly drawn),normalized growth,[1],0.991
same,normalized growth,"S. cerevisiae deletion strains, locus YBR021W, strain FUR4, hits give low values",1.01
same,normalized growth,[2],1.01
same,normalized growth,"S. cerevisiae deletion strains, locus YCL029C, strain bik1, hits give low values",0.997
same,normalized growth,"S. cerevisiae deletion strains, locus YDL035C, strain GPR1, hits give low values",0.993
same,normalized growth,"S. cerevisiae deletion strains, locus YDL074C, strain BRE1, hits give low values",0.997
same,normalized growth,[3],1.02
same,normalized growth,"S. cerevisiae deletion strains, locus YDL134C, strain PPH21, hits give low values",1
same,normalized growth,"S. cerevisiae deletion strains, locus YDL185W, strain tfp1, hits give low values",0.996
same,normalized growth,"S. cerevisiae deletion strains, locus YDL192W, strain arf1, hits give low values",1
same,normalized growth,"S. cerevisiae deletion strains, locus YDR101C, strain arx1, hits give low values",0.997
same,normalized growth,[4],1
same,normalized growth,"S. cerevisiae deletion strains, locus YDR162C, strain NBP2, hits give low values",1
same,normalized growth,"S. cerevisiae deletion strains, locus YDR318W, strain mcm21, hits give low values",0.996
same,normalized growth,"S. cerevisiae deletion strains, locus YDR388W, hits give low values",0.994
same,normalized growth,"S. cerevisiae deletion strains, locus YDR502C, strain sam2, hits give low values",1
same,normalized growth,[5],1.01
same,normalized growth,"S. cerevisiae deletion strains, locus YER110C, hits give low values",0.996
same,normalized growth,"S. cerevisiae deletion strains, locus YER155C, strain BEM2, hits give low values",1.01
same,normalized growth,"S. cerevisiae deletion strains, locus YER167W, strain BCK2, hits give low values",1.02
same,normalized growth,"S. cerevisiae deletion strains, locus YGL078C, strain dbp3, hits give low values",0.991
same,normalized growth,"S. cerevisiae deletion strains, locus YGL086W, strain mad1, hits give low values",1
same,normalized growth,"S. cerevisiae deletion strains, locus YGL248W, strain PDE1, hits give low values",1
same,normalized growth,[6],1.02
same,normalized growth,"S. cerevisiae deletion strains, locus YGR135W, strain pre9, hits give low values",1
same,normalized growth,"S. cerevisiae deletion strains, locus YGR229C, strain SMI1, hits give low values",1.01
same,normalized growth,"S. cerevisiae deletion strains, locus YGR252W, strain gcn5, hits give low values",0.963
same,normalized growth,[7],1.01
same,normalized growth,"S. cerevisiae deletion strains, locus YHR079C, strain IRE1 (second series), hits give low values",0.991
same,normalized growth,"S. cerevisiae deletion strains, locus YHR094C, strain hxt1, hits give low values",0.998
same,normalized growth,"S. cerevisiae deletion strains, locus YHR129C, strain ARP1, hits give low values",0.999
same,normalized growth,"S. cerevisiae deletion strains, locus YHR200W, strain rpn10, hits give low values",1
same,normalized growth,"S. cerevisiae deletion strains, locus YIL066C, strain RNR3, hits give low values",1.01
same,normalized growth,"S. cerevisiae deletion strains, locus YIL073C, strain SPO22, hits give low values",1
same,normalized growth,"S. cerevisiae deletion strains, locus YIL125W, strain kgd1, hits give low values",1.01
same,normalized growth,"S. cerevisiae deletion strains, locus YIR030C, strain dcg1, hits give low values",0.998
same,normalized growth,"S. cerevisiae deletion strains, locus YJL095W, strain BCK1, hits give low values",0.989
same,normalized growth,"S. cerevisiae deletion strains, locus YJL134W, strain LCB3, hits give low values",1.01
same,normalized growth,"S. cerevisiae deletion strains, locus YJL168C, strain set2, hits give low values",0.994
same,normalized growth,"S. cerevisiae deletion strains, locus YJL187C, strain SWE1 (second series), hits give low values",1
same,normalized growth,[8],1
same,normalized growth,[9],1.02
same,normalized growth,"S. cerevisiae deletion strains, locus YKL009W, strain mrt4, hits give low values",0.998
same,normalized growth,"S. cerevisiae deletion strains, locus YKL068W, hits give low values",0.999
same,normalized growth,"S. cerevisiae deletion strains, locus YKL085W, strain MDH1 (second series), hits give low values",0.996
same,normalized growth,"S. cerevisiae deletion strains, locus YKL085W, strain MDH1, hits give low values",0.996
same,normalized growth,"S. cerevisiae deletion strains, locus YKL190W, strain CNB1, hits give low values",1.01
same,normalized growth,"S. cerevisiae deletion strains, locus YKR001C, strain vps1, hits give low values",0.993
same,normalized growth,[10],0.996
same,normalized growth,"S. cerevisiae deletion strains, locus YLR058C, strain SHM2, hits give low values",1
same,normalized growth,"S. cerevisiae deletion strains, locus YLR102C, strain apc9, hits give low values",0.996
same,normalized growth,[11],0.984
same,normalized growth,"S. cerevisiae deletion strains, locus YLR268W, strain sec22, hits give low values",1
same,normalized growth,"S. cerevisiae deletion strains, locus YLR330W, strain CHS5, hits give low values",1.01
same,normalized growth,"S. cerevisiae deletion strains, locus YLR342W, strain FKS1 (second series), hits give low values",1.02
same,normalized growth,"S. cerevisiae deletion strains, locus YLR371W, strain rom2, hits give low values",1
same,normalized growth,"S. cerevisiae deletion strains, locus YLR418C, strain cdc73, hits give low values",0.982
same,normalized growth,"S. cerevisiae deletion strains, locus YML016C, strain PPZ1, hits give low values",1.01
same,normalized growth,"S. cerevisiae deletion strains, locus YML032C, strain rad52, hits give low values",1.01
same,normalized growth,"S. cerevisiae deletion strains, locus YML124C, strain tub3, hits give low values",0.998
same,normalized growth,"S. cerevisiae deletion strains, locus YMR078C, strain ctf18, hits give low values",0.994
same,normalized growth,"S. cerevisiae deletion strains, locus YMR223W, strain ubp8, hits give low values",1
same,normalized growth,[12],1.03
same,normalized growth,[13],0.997
same,normalized growth,"S. cerevisiae deletion strains, locus YNL067W, strain RPL9B, hits give low values",1.01
same,normalized growth,[14],1.01
same,normalized growth,[15],1.01
same,normalized growth,"S. cerevisiae deletion strains, locus YNL233W, strain BNI4, hits give low values",1
same,normalized growth,"S. cerevisiae deletion strains, locus YNL250W, strain rad50, hits give low values",0.999
same,normalized growth,"S. cerevisiae deletion strains, locus YNL271C, strain bni1, hits give low values",0.995
same,normalized growth,"S. cerevisiae deletion strains, locus YNL298W, strain CLA4, hits give low values",0.985
same,normalized growth,"S. cerevisiae deletion strains, locus YNL307C, strain MCK1, hits give low values",0.997
same,normalized growth,[16],1.01
same,normalized growth,"S. cerevisiae deletion strains, locus YNR052C, strain pop2, hits give low values",1
same,normalized growth,[17],0.943
same,normalized growth,"S. cerevisiae deletion strains, locus YOL012C, strain htz1",1.03
same,normalized growth,"S. cerevisiae deletion strains, locus YOL147C, strain pex11, hits give low values",1
same,normalized growth,"S. cerevisiae deletion strains, locus YOR061W, strain CKA2, hits give low values",1
same,normalized growth,"S. cerevisiae deletion strains, locus YOR069W, strain VPS5, hits give low values",1.01
same,normalized growth,"S. cerevisiae deletion strains, locus YOR136W, strain idh2, hits give low values",1
same,normalized growth,"S. cerevisiae deletion strains, locus YOR144C, strain elg1, hits give low values",0.996
same,normalized growth,"S. cerevisiae deletion strains, locus YOR184W, strain ser1, hits give low values",1.01
same,normalized growth,"S. cerevisiae deletion strains, locus YOR316C, strain cot1, hits give low values",1
same,normalized growth,[18],1.03
same,normalized growth,[19],1
same,normalized growth,"S. cerevisiae deletion strains, locus YPR119W, strain clb2, hits give low values",0.988
same,normalized growth,"S. cerevisiae deletion strains, locus YPR141C, strain kar3, hits give low values",0.997
same,normalized growth,"S. cerevisiae deletion strains, locus YPR163C, strain tif3, hits give low values",0.998
same,normalized growth,"S. cerevisiae deletion strains, locus YPR167C, strain met16, hits give low values",1
same,normalized growth,"S. cerevisiae deletion strains, strain wtn01, hits give low values",1
same,normalized growth,[20],1.04
COc1ccc(C=C2C(=O)NC(=S)NC2=O)cc1Br,normalized growth,[1],1.02
same,normalized growth,[2],1.03
same,normalized growth,[3],1
same,normalized growth,[4],0.946
same,normalized growth,[5],0.992
same,normalized growth,[6],0.995
same,normalized growth,[7],1.01
same,normalized growth,"S. cerevisiae deletion strains, locus YHR087W, strain rtc3, hits give low values",0.984
same,normalized growth,[8],0.998
same,normalized growth,[9],1
same,normalized growth,[10],1.07
same,normalized growth,"S. cerevisiae deletion strains, locus YLR058C, strain SHM2 (second series), hits give low values",1
same,normalized growth,"S. cerevisiae deletion strains, locus YLR085C, strain ARP6, hits give low values",1.01
same,normalized growth,[11],1.06
same,normalized growth,"S. cerevisiae deletion strains, locus YML094W, strain GIM5, hits give low values",1
same,normalized growth,"S. cerevisiae deletion strains, locus YMR219W, strain ESC1, hits give low values",1.01
same,normalized growth,[12],0.928
same,normalized growth,[14],1
same,normalized growth,[15],0.965
same,normalized growth,"S. cerevisiae deletion strains, locus YNL298W, strain CLA4 (second series), hits give low values",1
same,normalized growth,[16],1.01
same,normalized growth,"S. cerevisiae deletion strains, locus YNR030W, strain Alg12, hits give low values",0.997
same,normalized growth,[17],1.01
same,normalized growth,[18],0.884
same,normalized growth,[19],1.02
same,normalized growth,"S. cerevisiae deletion strains, locus YPR135W, strain CTF4, hits give low values",0.968
same,normalized growth,[20],1.01
O=C1Nc2ccc(I)cc2/C1=C/c1cc(Br)c(O)c(Br)c1,normalized growth,[21],0.966
same,normalized growth,[22],0.995
same,normalized growth,[4],0.953
same,normalized growth,[23],0.942
same,normalized growth,[24],1.01
same,normalized growth,[6],0.919
same,normalized growth,[9],0.979
same,normalized growth,[12],0.991
same,normalized growth,[15],0.666 (active)
same,normalized growth,[25],0.922
same,normalized growth,[26],0.97
same,normalized growth,[27],0.993
same,normalized growth,[28],0.665 (active)
CCO/C([O-])=N/c1c[n+](N2CCOCC2)no1,normalized growth,[21],0.99
same,normalized growth,[22],0.99
same,normalized growth,[23],1.02
same,normalized growth,[24],1
same,normalized growth,[12],0.98
same,normalized growth,[13],0.996
same,normalized growth,[14],1.01
same,normalized growth,[25],1
same,normalized growth,[26],0.984
same,normalized growth,[27],1.01
same,normalized growth,[28],0.995
same,normalized growth,[19],0.968

# Reference: PubChem BioAssay AID1159580 (chemical genetic matrix, 2015)
